Laboratory results taken from PubChem BioAssay AID1159580 (chemical genetic matrix, 2015).
Hit rate of the full screen: of about 5,500 compounds, about 2,000 (36%) were called active. Inconclusive results (about 18%) are left out. No stated cut-off is given here; in the data, active means normalized growth mostly below about 0.91 (no sharp cut-off); inconclusive means no clear call, values can overlap the other calls; inactive means mostly above about 0.92. The list shows a part of the results.

Assay: chemical genetic growth profiling, strain panel (AID 1159580);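 further: tested at 20 µM; growth read once vehicle control cultures reached saturation at 30 °C; 1 = growth at the plate median or of vehicle wells; lower values mean less growth of the strain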
Settings: growth OD
[1] = S. cerevisiae deletion strains, locus YDR150W, strain NUM1, hits give low values
[2] = S. cerevisiae deletion strains, locus YGR078C, strain PAC10, hits give low values
[3] = S. cerevisiae deletion strains, locus YMR307W, strain GAS1, hits give low values
[4] = S. cerevisiae deletion strains, locus YNL153C, strain GIM3, hits give low values
[5] = S. cerevisiae deletion strains, locus YNL322C, strain KRE1, hits give low values
[6] = S. cerevisiae deletion strains, locus YPL241C, strain CIN2, hits give low values

Measured: normalized growth

CC#CCOC(=O)c1c(C)nc2sc3c(c2c1N)CCC(O)C3 (stereo not given)
inactive: S. cerevisiae deletion strains, locus YAL040C, strain CLN3, hits give low values 1.06 | S. cerevisiae deletion strains, locus YCL061C, strain MRC1 (second series), hits give low values 0.993 | [1] 0.987 | S. cerevisiae deletion strains, locus YDR363W, strain ESC2, hits give low values 1 | S. cerevisiae deletion strains, locus YER002W, strain NOP16, hits give low values 0.971 | [2] 0.982 | [3] 0.994 | [4] 1.18 | S. cerevisiae deletion strains, locus YNL175C, strain NOP13, hits give low values 0.955 | S. cerevisiae deletion strains, locus YNL197C, strain WHI3, hits give low values 0.967 | S. cerevisiae deletion strains, locus YNL224C, strain SQS1, hits give low values 0.971 | [5] 0.982 | S. cerevisiae deletion strains, locus YOR083W, strain WHI5 (second series), hits give low values 0.891 | [6] 0.99

CC1(C)CC2C1(O)CCC1(C)C=CC(O)C21CO (stereo not given)
inactive: S. cerevisiae deletion strains, locus YAL013W, strain DEP1, hits give low values 0.99 | S. cerevisiae deletion strains, locus YBR021W, strain FUR4, hits give low values 1.01 | S. cerevisiae deletion strains, locus YBR229C, strain ROT2, hits give low values 0.995 | S. cerevisiae deletion strains, locus YCL029C, strain bik1, hits give low values 0.975 | S. cerevisiae deletion strains, locus YDL035C, strain GPR1, hits give low values 0.983 | S. cerevisiae deletion strains, locus YDL074C, strain BRE1, hits give low values 1.03 | S. cerevisiae deletion strains, locus YDL101C, strain DUN1, hits give low values 0.998 | S. cerevisiae deletion strains, locus YDL134C, strain PPH21, hits give low values 0.998 | S. cerevisiae deletion strains, locus YDL185W, strain tfp1, hits give low values 0.976 | S. cerevisiae deletion strains, locus YDL192W, strain arf1, hits give low values 0.979 | S. cerevisiae deletion strains, locus YDR101C, strain arx1, hits give low values 1 | [1] 0.987 | S. cerevisiae deletion strains, locus YDR162C, strain NBP2, hits give low values 1.03 | S. cerevisiae deletion strains, locus YDR318W, strain mcm21, hits give low values 0.975 | S. cerevisiae deletion strains, locus YDR388W, hits give low values 0.993 | S. cerevisiae deletion strains, locus YDR502C, strain sam2, hits give low values 1.01 | S. cerevisiae deletion strains, locus YEL061C, strain CIN8, hits give low values 0.992 | S. cerevisiae deletion strains, locus YER110C, hits give low values 0.959 | S. cerevisiae deletion strains, locus YER155C, strain BEM2, hits give low values 0.995 | S. cerevisiae deletion strains, locus YER167W, strain BCK2, hits give low values 0.982 | S. cerevisiae deletion strains, locus YGL078C, strain dbp3, hits give low values 0.994 | S. cerevisiae deletion strains, locus YGL086W, strain mad1, hits give low values 0.969 | S. cerevisiae deletion strains, locus YGL248W, strain PDE1, hits give low values 0.993 | [2] 1.03 | S. cerevisiae deletion strains, locus YGR135W, strain pre9, hits give low values 1.02 | S. cerevisiae deletion strains, locus YGR229C, strain SMI1, hits give low values 1.03 | S. cerevisiae deletion strains, locus YGR252W, strain gcn5, hits give low values 0.995 | S. cerevisiae deletion strains, locus YHR030C, strain SLT2, hits give low values 0.982 | S. cerevisiae deletion strains, locus YHR079C, strain IRE1 (second series), hits give low values 0.988 | S. cerevisiae deletion strains, locus YHR094C, strain hxt1, hits give low values 0.98 | S. cerevisiae deletion strains, locus YHR129C, strain ARP1, hits give low values 0.997 | S. cerevisiae deletion strains, locus YHR200W, strain rpn10, hits give low values 0.984 | S. cerevisiae deletion strains, locus YIL066C, strain RNR3, hits give low values 0.992 | S. cerevisiae deletion strains, locus YIL073C, strain SPO22, hits give low values 0.873 | S. cerevisiae deletion strains, locus YIL125W, strain kgd1, hits give low values 0.976 | S. cerevisiae deletion strains, locus YIR030C, strain dcg1, hits give low values 0.99 | S. cerevisiae deletion strains, locus YJL095W, strain BCK1, hits give low values 1.04 | S. cerevisiae deletion strains, locus YJL134W, strain LCB3, hits give low values 0.992 | S. cerevisiae deletion strains, locus YJL168C, strain set2, hits give low values 0.989 | S. cerevisiae deletion strains, locus YJL187C, strain SWE1 (second series), hits give low values 1 | S. cerevisiae deletion strains, locus YJR043C, strain POL32, hits give low values 0.994 | S. cerevisiae deletion strains, locus YJR075W, strain HOC1, hits give low values 0.988 | S. cerevisiae deletion strains, locus YKL009W, strain mrt4, hits give low values 0.95 | S. cerevisiae deletion strains, locus YKL068W, hits give low values 0.98 | S. cerevisiae deletion strains, locus YKL085W, strain MDH1 (second series), hits give low values 0.976 | S. cerevisiae deletion strains, locus YKL085W, strain MDH1, hits give low values 0.976 | S. cerevisiae deletion strains, locus YKL190W, strain CNB1, hits give low values 0.999 | S. cerevisiae deletion strains, locus YKR001C, strain vps1, hits give low values 1 | S. cerevisiae deletion strains, locus YLR039C, strain RIC1, hits give low values 0.945 | S. cerevisiae deletion strains, locus YLR058C, strain SHM2, hits give low values 0.983 | S. cerevisiae deletion strains, locus YLR102C, strain apc9, hits give low values 0.987 | S. cerevisiae deletion strains, locus YLR262C, strain YPT6, hits give low values 0.936 | S. cerevisiae deletion strains, locus YLR268W, strain sec22, hits give low values 1.02 | S. cerevisiae deletion strains, locus YLR330W, strain CHS5, hits give low values 0.984 | S. cerevisiae deletion strains, locus YLR342W, strain FKS1 (second series), hits give low values 0.994 | S. cerevisiae deletion strains, locus YLR371W, strain rom2, hits give low values 0.969 | S. cerevisiae deletion strains, locus YLR418C, strain cdc73, hits give low values 1.06 | S. cerevisiae deletion strains, locus YML016C, strain PPZ1, hits give low values 0.994 | S. cerevisiae deletion strains, locus YML032C, strain rad52, hits give low values 1.09 | S. cerevisiae deletion strains, locus YML124C, strain tub3, hits give low values 0.988 | S. cerevisiae deletion strains, locus YMR078C, strain ctf18, hits give low values 0.985 | S. cerevisiae deletion strains, locus YMR223W, strain ubp8, hits give low values 0.977 | S. cerevisiae deletion strains, locus YMR263W, strain SAP30, hits give low values 1.01 | [3] 1.08 | S. cerevisiae deletion strains, locus YNL067W, strain RPL9B, hits give low values 1.03 | S. cerevisiae deletion strains, locus YNL128W, strain TEP1, hits give low values 0.996 | [4] 1.03 | S. cerevisiae deletion strains, locus YNL233W, strain BNI4, hits give low values 1.04 | S. cerevisiae deletion strains, locus YNL250W, strain rad50, hits give low values 0.973 | S. cerevisiae deletion strains, locus YNL271C, strain bni1, hits give low values 0.973 | S. cerevisiae deletion strains, locus YNL298W, strain CLA4, hits give low values 0.977 | S. cerevisiae deletion strains, locus YNL307C, strain MCK1, hits give low values 0.999 | [5] 0.981 | S. cerevisiae deletion strains, locus YNR052C, strain pop2, hits give low values 0.963 | S. cerevisiae deletion strains, locus YOL006C, strain TOP1, hits give low values 1.03 | S. cerevisiae deletion strains, locus YOL012C, strain htz1 1.26 | S. cerevisiae deletion strains, locus YOL147C, strain pex11, hits give low values 0.977 | S. cerevisiae deletion strains, locus YOR061W, strain CKA2, hits give low values 0.997 | S. cerevisiae deletion strains, locus YOR069W, strain VPS5, hits give low values 0.994 | S. cerevisiae deletion strains, locus YOR136W, strain idh2, hits give low values 0.984 | S. cerevisiae deletion strains, locus YOR144C, strain elg1, hits give low values 0.984 | S. cerevisiae deletion strains, locus YOR184W, strain ser1, hits give low values 0.965 | S. cerevisiae deletion strains, locus YOR316C, strain cot1, hits give low values 0.991 | S. cerevisiae deletion strains, locus YPL055C, strain LGE1, hits give low values 1.03 | [6] 0.991 | S. cerevisiae deletion strains, locus YPR119W, strain clb2, hits give low values 0.988 | S. cerevisiae deletion strains, locus YPR141C, strain kar3, hits give low values 0.982 | S. cerevisiae deletion strains, locus YPR163C, strain tif3, hits give low values 0.972 | S. cerevisiae deletion strains, locus YPR167C, strain met16, hits give low values 0.994 | S. cerevisiae deletion strains, strain wtn01, hits give low values 1.02 | S. cerevisiae strains, strain wild type, hits give low values 0.993
